Assay [1] deals with T1, Aspartate--tRNA(Asp/Asn) ligase (Mycobacterium tuberculosis (strain ATCC 25618 / H37Rv)) (UniProt P9WFW3).
T1 sequence (whole entry): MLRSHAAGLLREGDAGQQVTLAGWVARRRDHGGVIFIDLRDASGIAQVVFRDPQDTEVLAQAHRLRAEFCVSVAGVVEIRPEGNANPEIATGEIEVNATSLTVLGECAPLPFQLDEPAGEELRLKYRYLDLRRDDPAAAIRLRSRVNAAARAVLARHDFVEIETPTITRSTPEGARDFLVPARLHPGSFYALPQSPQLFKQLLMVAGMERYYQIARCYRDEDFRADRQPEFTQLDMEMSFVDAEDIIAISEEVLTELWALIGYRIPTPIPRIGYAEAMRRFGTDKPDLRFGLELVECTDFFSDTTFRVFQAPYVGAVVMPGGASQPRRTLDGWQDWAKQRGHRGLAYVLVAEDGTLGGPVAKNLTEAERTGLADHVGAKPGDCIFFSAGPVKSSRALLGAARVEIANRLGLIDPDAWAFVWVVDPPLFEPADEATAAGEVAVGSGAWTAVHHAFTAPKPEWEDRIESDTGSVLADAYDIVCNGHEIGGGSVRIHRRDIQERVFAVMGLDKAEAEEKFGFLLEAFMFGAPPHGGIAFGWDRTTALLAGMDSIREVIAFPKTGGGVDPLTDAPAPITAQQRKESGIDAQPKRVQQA
The experiment in a line: Assay for Asp RNA synthetase-1 from Mycobacterium tuberculosis. Type of assay: functional. Further details: scale not given: direction of the effect not stated beside the values. The conditions noted are these: 30 µM.

The target of assay [2] is Shiga toxin 2 (Escherichia coli O157:H7) (UniProt P09385+P09386). The assay is described as follows: E. coli 0.157:H7 Shiga Toxin SOP - stx2 screening assay. Type of assay: functional. Conditions: 30 µM. Further details: scale not given: direction of the effect not stated beside the values.

`COc1ccc(C(=O)N2CCCC(C)C2)cc1F` (stereo not given): the Percent Effect was found to be 0.26% in assay [1] and 13.7% in assay [2].

`COc1ccc(C2=C(C)C(N3CCc4ccccc4C3)=NS2(=O)=O)cc1`: the Percent Effect in assay [1] was 2.67%; in assay [2], -90%.

For `CCCS(=O)(=O)N1CCN(c2ccnc(N3CCCC3)n2)CC1`, the values for the Percent Effect in assay [1] and in assay [2] were 2.06% and -50.6%, respectively.

Regarding `CC(=O)NC1CCCN(C(=O)NCc2ccc(-c3ccn[nH]3)cc2)C1` (stereo not given), the Percent Effect is -1.85% in assay [1] and 1.62% in assay [2].

In the case of `CNc1nc(CNC(=O)Nc2ccccc2-c2noc(C)n2)cs1`, the Percent Effect in assay [1] is -2.92%; in assay [2], 13.1%.

For the compound `O=C(Cc1ccc2c(c1)OCCO2)NCCc1nnc2n1CCC2`, the Percent Effect in assay [1] stood at 6.11%; in assay [2], 15.8%.

Consider `Cn1ccnc1CNC(=O)N(CCCO)C1CCCc2ccccc21` (stereo not given), for which the Percent Effect in assay [1] was found to be 0.809%; in assay [2] it was 1.57%.

Turning to `CCOC(=O)N1CCN(C(=O)CCn2ccc3c(OC)cccc32)CC1`, the Percent Effect in assay [1] is 0.389%; in assay [2] it was -14.3%.

For the compound `O=C(CN(C1=NCCCC1)c1ccccc1)c1ccccc1`, the figures for the Percent Effect in assay [1] and in assay [2] were 2.67% and -26.2%, respectively.

With `CC(NC(=O)Cn1cccn1)c1ccc2c(c1)OCCCO2` (stereo not given), the values for the Percent Effect in assay [1] and in assay [2] were -2.88% and -69%, respectively.
